PubChem BioAssay (NCI)
This is part of a sample that, as a whole, favours compounds with a hit. Of some 79,000 tested, about 15% had one in any assay. A number with no mark means an inactive call. No stated cut-off is given here; in the data, active means growth inhibition above about 70%; inactive means the rest.

Assay: NCI Yeast Anticancer Drug Screen. Data for the rad50 strain (AID 155);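 further: 0% = growth of vehicle-only cultures of the same strain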
Conditions: S. cerevisiae rad50 strain growth inhibition; at 50.0 µM; hits give high values
Outline: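 Readout: growth inhibition relative to vehicle-treated cultures. Compound exposure was carried out in a genetically defined yeast strain deficient in DNA damage repair.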

| Structure (SMILES) | growth inhibition [%] |
| --- | --- |
| CC(C)(C)c1ccc(SCC#CCOc2ccc(Cl)cc2)cc1 | -6.2 |
| COc1cc(/C=C/c2ccc([N+](=O)[O-])cc2[N+](=O)[O-])ccc1O | 24.3 |
| CC12CCC(/C(=N/O)C1=O)C2(C)C (centres undefined) | 2.15 |
| O=C(O)c1cc(-c2ccccc2Cl)nc2cc3ccccc3cc12 | -14.4 |
| CCOC(=O)c1ccc(NC(=S)NCc2cccnc2)cc1 | 11.6 |
| Cc1ccc(/C=N/NS(=O)(=O)c2ccc(/C=C3\NC(=O)NC3=O)cc2)cc1 | -16.8 |
| CC(=Nc1ccc(Cl)c(Cl)c1)c1ccncc1 | -31.9 |
| CCCCCCCCCCCCCCCCCCCOc1ccc(OCCCCCCCC)cc1 | 40.8 |
| COc1cc(OC)c2nccc(NCCCN(C)C)c2c1[N+](=O)[O-] | 4.75 |
| CC12CCc3ccccc3C1=NNC(=O)C2 (centres undefined) | -3.2 |
| CC(CNC(N)=O)(CNC(N)=O)c1ccccc1 | -4.75 |
| C(=C\c1ccccc1)/Cn1nc(-c2ccccc2)nc1-c1cnccn1 | -33.1 |
| O=C(CCCC(=O)N/N=C/c1ccc(Cl)cc1)N/N=C\c1ccc(Cl)cc1 | -27.4 |
| CCCC(O)C(C)N (centres undefined) | 4.3 |
| N#CC(C#N)=C(N)/C(C#N)=C/c1ccc2[nH]ccc2c1 | -11 |
| Nc1ccc(OCC(O)CN2CCN(c3ccccc3)CC2)cc1 (centres undefined) | 7.45 |
| O=COCCO | -12.6 |
| COc1cccc(C2c3cc4c(cc3OC(N3CCCC3)C2C)OCO4)c1O (centres undefined) | 13.6 |
| O=c1[nH]cnc2c(C3OC(CO)C(O)C3O)[nH]nc12 (centres undefined) | -5.2 |
| Cn1nc(-c2ccccc2)c(C(=O)/C=C/c2ccc(F)cc2)c(N2CCOCC2)c1=O | -34.9 |
| O=C1N=C(c2ccccc2)C(c2ccccc2)N1 (centres undefined) | -9.3 |

Assay: NCI Yeast Anticancer Drug Screen. Data for the mec2-1 strain (AID 157)
Conditions: S. cerevisiae mec2-1 strain, at 50.0 µM, hits give high values
Outline: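 Strain: mec2-1 (DNA repair/cell cycle alteration). Compound exposure, then growth measured; inhibition expressed relative to vehicle.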

| Structure (SMILES) | growth inhibition [%] |
| --- | --- |
| CC(=O)Nc1cc(OC(C)=O)nc2c1CCC2 | -0.05 |
| COc1ccc(/C=C2/SC(=Nc3ccccc3)N(NC(=O)Cc3ccccc3)C2=O)c(OC)c1 | -19.3 |
| CCOc1c(OC)ccc(/C(C)=N\O)c1OCC | 0.65 |
| CCCCCCCSSCCCCCCC | -26.1 |
| CCc1occc(=O)c1O | -6.95 |
| CC(=O)Nc1ccc(NC(=O)Nc2cccc(Cl)c2C)cc1 | -0.35 |
| C=C(C)CN(Cc1ccccc1)C1CCCCCCC1 | -11.3 |
| Nc1ccc(N)c2cc(S(=O)(=O)O)ccc12 | -4.8 |
| O=C(O)c1c(Br)c(Br)c(Br)c(Br)c1C(=O)Nc1cc([N+](=O)[O-])ccc1O | -8.45 |
| CC(=O)c1ccc2c(c1)-c1ccccc1C(=O)C2=O | -22.7 |
| Cc1nc2c(c(-c3ccc(Cl)cc3)n1)Cc1c(ccc3ccccc13)O2 | -5.9 |
| CC(=O)Nc1ccc2c(c1)Cc1cc(NC(C)=O)c(Cl)cc1-2 | 11.9 |
| C=CC(C)(CCC=C(C)C)OC(C)=O (centres undefined) | 5.75 |
| C[n+]1cccc(/C=C/c2ccc3cccc(O)c3n2)c1 | -3.75 |
| CC1CCC(CCBr)CC1 (centres undefined) | -9.9 |
| COc1ccc(COc2ccc([N+](=O)[O-])cc2)cc1 | 5 |
| CN(C)/C=C(/N=C(C#N)C#N)C1OCCO1 | 8.55 |
| CCCCCCOC(=O)/C=C1/OC(=O)c2ccccc21 | -15.5 |
| CC1C=CC(C)c2c(-c3ccccc3)oc(-c3ccccc3)c21 (centres undefined) | 8.6 |
| CC(C)(C)c1ccc(SCC#CCOc2ccc(Cl)cc2)cc1 | 4.2 |
| COc1cc(/C=C/c2ccc([N+](=O)[O-])cc2[N+](=O)[O-])ccc1O | 8.5 |
| CC12CCC(/C(=N/O)C1=O)C2(C)C (centres undefined) | -2.15 |
| O=C(O)c1cc(-c2ccccc2Cl)nc2cc3ccccc3cc12 | -19.7 |
| CCOC(=O)c1ccc(NC(=S)NCc2cccnc2)cc1 | -3.25 |
| Cc1ccc(/C=N/NS(=O)(=O)c2ccc(/C=C3\NC(=O)NC3=O)cc2)cc1 | -6.1 |
| CC(=Nc1ccc(Cl)c(Cl)c1)c1ccncc1 | -10.1 |
| CCCCCCCCCCCCCCCCCCCOc1ccc(OCCCCCCCC)cc1 | -11.8 |
| COc1cc(OC)c2nccc(NCCCN(C)C)c2c1[N+](=O)[O-] | -22.4 |
